Data taken from PubChem BioAssay (NCATS).
Inconclusive results are not listed. The source made the active and inactive calls. Unless noted, calls come from the whole dose curve.

Tests used:
[1] = molecular target: Lysosomal acid glucosylceramidase (Homo sapiens) (UniProt P04062); experiment: Glucocerebrosidase-p2 (AID 348; in the data active = potency below about 10 µM; note: potency is the fitted concentration of half-maximal effect); settings: purified GBA, blue fluorogenic substrate, 40 min
In short: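 Compounds titrated from 0.6 nM upwards against 0.2 nM enzyme in pH 5.9 citric acid/KH2PO4, taurocholate, tween-20; blue fluorogenic substrate 80 uM, 40 min room temperature, stopped and read Ex 365/Em 440 for AC50.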

[2] = AP1 Signaling Pathway (AID 357; active = well fitted curve in either direction with a large enough effect, not every such curve was filed as active;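 note: ME-180 reporter cells stimulated with EGF at its EC50 level; % is set by controls: 0 for no effect and ±100 for the full control effect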); settings: ME-180 AP-1-bla reporter, EGF-induced, beta-lactamase ratio, 5 h; at 7.69 µM (top of the series) unless noted
In short: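 A ratiometric CCF4 readout (405 nm excitation; 460 and 530 nm emission) quantified AP-1-driven beta-lactamase in ME-180 cells after 5 h with compound and EC50 EGF; AC50 values were derived for activators and inhibitors.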

[3] = molecular target: Cytochrome P450 1A2 (Homo sapiens) (UniProt P05177); experiment: p450-cyp1a2 (AID 410); settings: recombinant CYP1A2, luciferin-ME demethylation, luminescence; series mostly up to 57 µM; note: potency is the fitted concentration of half-maximal effect;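 for activity change, negative = inhibition: -100% = full effect of reference inhibitor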
Cytochrome P450 1A2 (Homo sapiens), sequence (P05177 whole entry, looked up): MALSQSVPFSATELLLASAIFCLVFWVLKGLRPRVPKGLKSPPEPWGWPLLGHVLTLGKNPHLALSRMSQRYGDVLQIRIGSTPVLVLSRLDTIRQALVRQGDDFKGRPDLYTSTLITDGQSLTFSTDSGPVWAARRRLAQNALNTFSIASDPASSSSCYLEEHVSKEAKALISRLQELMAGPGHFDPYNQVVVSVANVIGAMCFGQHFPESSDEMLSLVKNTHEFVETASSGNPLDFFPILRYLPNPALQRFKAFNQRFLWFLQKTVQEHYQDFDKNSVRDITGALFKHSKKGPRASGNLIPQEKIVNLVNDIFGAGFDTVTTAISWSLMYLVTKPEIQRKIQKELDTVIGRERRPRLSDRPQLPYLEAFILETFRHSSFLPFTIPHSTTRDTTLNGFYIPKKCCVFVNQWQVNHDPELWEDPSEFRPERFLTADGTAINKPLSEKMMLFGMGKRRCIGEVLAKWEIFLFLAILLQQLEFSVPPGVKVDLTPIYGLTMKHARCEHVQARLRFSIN
In short: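 20nM CYP1A2 with 100uM Luciferin-ME (at Km) in 100mM KPO4; compound preincubated 10 min, NADPH regeneration added, 60 min at room temperature. Luciferin quantified by luminescence after detection reagent; normalized to 57 uM furafylline.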

[4] = Stat Signaling Pathway (AID 446; active = well fitted curve in either direction with a large enough effect, not every such curve was filed as active;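 note: ME-180 cervical cancer cells given 40 pM IL-6 alongside compound; SIE-controlled beta-lactamase reporter measured as 460/530 nm FRET emission ratio; % is set by controls: 0 for no effect and ±100 for the full control effect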); settings: ME-180 SIE beta-lactamase reporter, IL-6 stimulated, 5 h; at 7.69 µM (top of the series) unless noted
In short: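 Reporter line: ME-180 cervical carcinoma, SIE-beta-lactamase. Treatment: compound with 40 pM IL-6, 5 hrs, 37 C, in low-serum OPTI-MEM with 10 mM HEPES pH 7.3. Detection: 460/530 nm fluorescence.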

[5] = molecular target: Glucocorticoid receptor (Homo sapiens) (UniProt P04150); experiment: GR-EFC Redistribution (AID 451); settings: CHO-K1 GR-EFC translocation, beta-gal luminescence, 2 h; note: potency is the fitted concentration of half-maximal effect
Glucocorticoid receptor (Homo sapiens), sequence (P04150 whole entry, looked up, the tested form may be a part): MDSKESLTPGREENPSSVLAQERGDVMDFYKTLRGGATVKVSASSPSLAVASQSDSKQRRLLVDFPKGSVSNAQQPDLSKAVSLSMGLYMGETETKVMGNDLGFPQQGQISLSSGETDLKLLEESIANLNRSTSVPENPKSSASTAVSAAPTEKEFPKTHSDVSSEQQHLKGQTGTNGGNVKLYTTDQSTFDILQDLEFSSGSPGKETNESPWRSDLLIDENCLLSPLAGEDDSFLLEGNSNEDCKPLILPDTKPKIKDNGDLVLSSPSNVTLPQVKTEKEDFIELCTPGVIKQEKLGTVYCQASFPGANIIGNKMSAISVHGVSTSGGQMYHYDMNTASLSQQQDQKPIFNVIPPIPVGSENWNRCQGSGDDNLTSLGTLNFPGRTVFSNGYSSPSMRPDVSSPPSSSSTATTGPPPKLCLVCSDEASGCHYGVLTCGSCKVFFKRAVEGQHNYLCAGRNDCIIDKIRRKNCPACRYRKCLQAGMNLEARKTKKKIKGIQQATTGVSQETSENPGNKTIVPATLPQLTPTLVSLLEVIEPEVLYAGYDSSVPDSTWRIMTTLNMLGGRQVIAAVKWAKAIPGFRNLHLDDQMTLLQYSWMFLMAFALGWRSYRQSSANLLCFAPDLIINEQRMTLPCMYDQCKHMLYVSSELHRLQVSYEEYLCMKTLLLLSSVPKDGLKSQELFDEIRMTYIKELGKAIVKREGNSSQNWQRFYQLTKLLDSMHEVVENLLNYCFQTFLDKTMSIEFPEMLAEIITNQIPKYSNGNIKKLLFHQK
In short: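 CHO-K1 cells expressing nuclear EA and GR-ED fragments of b-gal; compounds titrated up to 46 uM final, 2 h at 37 C. GR nuclear translocation read as complemented b-gal luminescence after 1 h RT detection.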

[6] = molecular target: Mitogen-activated protein kinase 10 (Mus musculus) (UniProt Q61831); experiment: JNK3 AlphaScreen Assay (AID 530; active = well fitted curve in either direction with a large enough effect, not every such curve was filed as active;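 note: kinase came from lysate of stimulated human HepG2 cells; signal reports phosphorylation of biotinylated GST-cJun 1-79 at Ser73 with 10 µM ATP; % is set by controls: 0 for no effect and ±100 for the full control effect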); settings: JNK3 lysate, c-Jun phosphorylation; series mostly up to 57.1 µM
In short: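 Pre-activated (IL-1β/TNFα) JNK3 in HepG2 lysates phosphorylates biotin-GST-cJun(1-79), 10 uM ATP; anti-phospho-cJun(Ser73) AlphaScreen read at room temperature, pH 7.6 Tris buffer. Compounds pre-incubated 15 min as titrations.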

[7] = molecular target: 3',5'-cyclic-AMP phosphodiesterase 4B (Homo sapiens) (UniProt Q07343); experiment: qHTS Assay for Inhibitors of PDE-IV (AID 607; active = well fitted activation curve with a large enough effect in the main read-out, with a control signal flat, not every such curve was filed as active; note: % of control where 0% means no effect); settings: HEK293 ACTOne CNG channel cells, membrane potential fluorescence; series mostly up to 22.9 µM
3',5'-cyclic-AMP phosphodiesterase 4B (Homo sapiens), sequence (Q07343 whole entry, looked up): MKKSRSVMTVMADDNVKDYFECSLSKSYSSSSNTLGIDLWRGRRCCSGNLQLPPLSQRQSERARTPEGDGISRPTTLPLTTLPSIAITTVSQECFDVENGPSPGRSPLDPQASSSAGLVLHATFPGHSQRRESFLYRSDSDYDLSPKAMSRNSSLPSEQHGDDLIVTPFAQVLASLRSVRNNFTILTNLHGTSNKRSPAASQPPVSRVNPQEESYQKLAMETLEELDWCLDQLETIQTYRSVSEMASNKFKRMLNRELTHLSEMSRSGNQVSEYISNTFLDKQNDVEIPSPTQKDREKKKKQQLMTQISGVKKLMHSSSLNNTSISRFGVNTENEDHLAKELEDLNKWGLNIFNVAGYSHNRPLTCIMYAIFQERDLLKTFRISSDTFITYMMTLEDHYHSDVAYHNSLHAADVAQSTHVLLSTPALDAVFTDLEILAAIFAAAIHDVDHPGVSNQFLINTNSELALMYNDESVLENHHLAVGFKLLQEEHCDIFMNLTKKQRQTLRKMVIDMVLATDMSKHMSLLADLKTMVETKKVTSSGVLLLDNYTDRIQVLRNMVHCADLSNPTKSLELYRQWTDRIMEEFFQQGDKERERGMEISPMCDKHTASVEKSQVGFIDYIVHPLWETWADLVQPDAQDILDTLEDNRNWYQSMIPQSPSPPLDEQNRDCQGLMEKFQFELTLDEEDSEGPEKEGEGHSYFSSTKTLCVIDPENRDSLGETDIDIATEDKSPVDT
In short: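 Cell-based read-out of cAMP via a modified cyclic nucleotide-gated channel and membrane potential dye (535/590 nm) in HEK293 cells expressing PDE4 endogenously. Compounds tested up to 22.9 uM final; 100 uM RO 20-1724 reference.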

[8] = molecular target: Cytochrome P450 2D6 (Homo sapiens) (UniProt P10635); experiment: qHTS Assay for Inhibitors and Substrates of Cytochrome P450 2D6 (AID 891; active = well fitted curve in the direction sought with a large enough effect; an effect the other way counts as inactive or inconclusive; note: potency is the fitted concentration of half-maximal effect; nearly all actives have a fitted effect of over 60% in size); settings: recombinant CYP2D6, luciferin-ME EGE luminescence; series mostly up to 57.1 µM
Cytochrome P450 2D6 (Homo sapiens), sequence (P10635 whole entry, looked up): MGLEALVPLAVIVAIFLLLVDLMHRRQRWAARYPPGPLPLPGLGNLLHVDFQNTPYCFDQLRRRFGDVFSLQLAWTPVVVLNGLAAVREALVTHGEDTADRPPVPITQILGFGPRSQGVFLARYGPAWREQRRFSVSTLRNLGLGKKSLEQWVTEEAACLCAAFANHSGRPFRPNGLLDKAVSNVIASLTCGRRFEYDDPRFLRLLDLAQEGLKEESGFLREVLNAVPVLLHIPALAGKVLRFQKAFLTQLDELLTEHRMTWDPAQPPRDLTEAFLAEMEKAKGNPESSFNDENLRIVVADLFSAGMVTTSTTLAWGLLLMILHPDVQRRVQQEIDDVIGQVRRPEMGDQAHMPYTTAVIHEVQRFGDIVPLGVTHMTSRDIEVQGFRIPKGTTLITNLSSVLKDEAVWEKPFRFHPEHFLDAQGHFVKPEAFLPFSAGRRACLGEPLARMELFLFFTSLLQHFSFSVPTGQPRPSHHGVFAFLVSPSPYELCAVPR
In short: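 Human CYP2D6 (5 nM) with 30 uM Luciferin-ME EGE (at Km) in 100 mM KPO4, compound preincubated 10 min, then NADPH regeneration system for 60 min at room temperature. Luciferin read by luminescence; normalized to 1.43 uM quinidine.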

[9] = qHTS Assay for Lipid Storage Modulators (AID 1519); settings: Drosophila S3 cells, BODIPY lipid droplet/cell ratio, laser cytometry, cells loaded with oleic acid; for activity change, negative = inhibition: at 57.5 µM (top of the series)
In short: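 Cells seeded at 5,000 per well were treated with compounds over a concentration series and loaded with oleic acid (400 uM, as added). Lipid droplet fluorescence (488 nm excitation, 500-530 nm channel) was read by laser-scanning cytometry and normalized to 20 uM Triacsin C.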

[10] = Primary qHTS for small molecule stabilizers of the endoplasmic reticulum resident proteome: Secreted ER Calcium Modulated Protein (SERCaMP) assay (AID 1508630; active = well fitted curve in the direction sought with a large enough effect; an effect the other way counts as inactive or inconclusive; note: % is set by controls: 0 for no effect and ±100 for the full control effect); settings: SH-SY5Y GLuc-SERCaMP (Gaussia luciferase released on ER calcium loss) secretion, thapsigargin, luminescence; series mostly up to 38.4 µM
In short: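 GLuc-SERCaMP-expressing SH-SY5Y cells, pretreated 16 h with compound, are challenged with thapsigargin to empty ER calcium stores; after 4 h, coelenterazine is added directly to the medium and luminescence is imaged.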

[11] = molecular target: Cytochrome P450 3A4 (Homo sapiens) (UniProt P08684); experiment: qHTS Assay for Activators of Cytochrome P450 3A4 (AID 885; active = well fitted curve in the direction sought with a large enough effect; an effect the other way counts as inactive or inconclusive; note: nearly all actives have a fitted effect of over 65% in size); settings: recombinant CYP3A4, Luciferin-PPXE luminescence, 60 min; series mostly up to 57.1 µM
Cytochrome P450 3A4 (Homo sapiens), sequence (P08684 whole entry, looked up): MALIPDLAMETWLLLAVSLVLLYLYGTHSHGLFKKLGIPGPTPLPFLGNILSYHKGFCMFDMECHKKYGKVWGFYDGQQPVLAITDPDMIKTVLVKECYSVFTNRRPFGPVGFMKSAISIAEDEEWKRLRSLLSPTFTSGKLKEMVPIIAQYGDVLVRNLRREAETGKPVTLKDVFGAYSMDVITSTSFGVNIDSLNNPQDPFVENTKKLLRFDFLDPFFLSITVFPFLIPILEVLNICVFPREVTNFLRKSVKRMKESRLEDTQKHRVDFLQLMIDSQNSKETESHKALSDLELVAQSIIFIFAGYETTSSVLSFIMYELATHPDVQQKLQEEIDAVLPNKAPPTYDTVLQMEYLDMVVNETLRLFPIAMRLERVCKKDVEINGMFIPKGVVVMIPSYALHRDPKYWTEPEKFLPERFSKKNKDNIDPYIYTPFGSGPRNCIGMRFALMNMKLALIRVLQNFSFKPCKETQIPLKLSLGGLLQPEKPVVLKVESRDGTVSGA
In short: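 Signal was normalized against complete inhibition by 57 uM ketoconazole. The reaction used 20nM CYP3A4 with 25uM Luciferin-PPXE, 10-min compound preincubation and a 60-min NADPH-supported step at RT.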

[12] = molecular target: Cytochrome P450 2C19 (Homo sapiens) (UniProt P33261); experiment: qHTS Assay for Inhibitors and Substrates of Cytochrome P450 2C19 (AID 899; active = well fitted curve in the direction sought with a large enough effect; an effect the other way counts as inactive or inconclusive; note: % is set by controls: 0 for no effect and ±100 for the full control effect; nearly all actives have a fitted effect of over 60% in size); settings: recombinant CYP2C19, luciferin-H EGE luminescence; series mostly up to 57.1 µM
Cytochrome P450 2C19 (Homo sapiens), sequence (P33261 whole entry, looked up): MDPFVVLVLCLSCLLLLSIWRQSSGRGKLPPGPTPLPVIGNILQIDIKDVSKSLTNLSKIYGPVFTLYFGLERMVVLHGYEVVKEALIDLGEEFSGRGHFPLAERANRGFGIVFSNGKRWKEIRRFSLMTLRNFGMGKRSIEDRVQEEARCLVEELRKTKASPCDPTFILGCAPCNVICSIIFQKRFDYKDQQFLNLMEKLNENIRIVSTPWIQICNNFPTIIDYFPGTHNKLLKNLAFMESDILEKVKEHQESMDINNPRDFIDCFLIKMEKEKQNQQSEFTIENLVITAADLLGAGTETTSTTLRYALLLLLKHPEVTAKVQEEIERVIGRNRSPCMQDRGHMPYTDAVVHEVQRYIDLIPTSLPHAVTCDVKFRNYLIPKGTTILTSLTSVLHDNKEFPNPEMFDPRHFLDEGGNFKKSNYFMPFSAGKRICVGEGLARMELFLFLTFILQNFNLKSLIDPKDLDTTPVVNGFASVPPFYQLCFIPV
In short: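 5 nM human CYP2C19 with 10uM Luciferin-H EGE (at KM) in 50mM KPO4, compound preincubated 10 min at 37C, then NADPH regeneration for 60 min at 37C. Luciferin read by luminescence after detection reagent; normalized to 57uM ketoconazole as full inhibition.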

[13] = molecular target: Glucocorticoid receptor (Homo sapiens) (UniProt P04150); experiment: GR-GFP Redistribution (AID 450;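 active = compounds whose dose series gives a full or clear partial fitted curve of increased nuclear translocation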; note: potency is the fitted concentration of half-maximal effect); settings: U2OS GR-GFP nuclear translocation, laser cytometry, 2 h
[14] = molecular target: Cytochrome P450 3A4 (Homo sapiens) (UniProt P08684); experiment: qHTS Assay for Inhibitors and Substrates of Cytochrome P450 3A4 (AID 884; active = well fitted curve in the direction sought with a large enough effect; an effect the other way counts as inactive or inconclusive; note: potency is the fitted concentration of half-maximal effect; nearly all actives have a fitted effect of over 50% in size); settings: recombinant CYP3A4, Luciferin-PPXE luminescence; series mostly up to 57.1 µM
In short: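 20 nM human CYP3A4 with 25 uM Luciferin-PPXE (at KM) in 200 mM KPO4, preincubated 10 min with compound; NADPH regeneration started a 60 min RT reaction. Luciferin detected by luminescence, normalized to 57 uM ketoconazole as full inhibition.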

[15] = qHTS Assay for Identification of Small Molecule Agonists for Hypoxia Response Element Signaling Pathway (AID 914; active = well fitted activation curve with a large enough effect in the signal ratio, with a control signal flat, not every such curve was filed as active; the % refers to the signal ratio; note: potency is the fitted concentration of half-maximal effect; for activation: % of control where 0% means no effect); settings: ME-180 (cervical carcinoma) HRE-bla reporter, beta-lactamase ratio, CoCl2, 17 h; activation: stronger effect = higher value
In short: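 HRE-bla ME-180 cells, overnight plating in Opti-MEM with 0.5% dialyzed FBS; cpd titration + EC50 CoCl2, 17 h, 37 degrees Celsius; CCF4 2.5 h RT; 460/530 nm ratio; AC50.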

[16] = Confirmation and Secondary Assay for Modulators of Hemoglobin Beta Chain Splicing at IVS2 654 locus (AID 910; active = well fitted curve in the direction sought with a large enough effect; an effect the other way counts as inactive or inconclusive;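 note: HeLa cells stably carrying EGFP split by mutant beta-globin IVS2-654 intron; % of control where 0% means no effect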); settings: HeLa EGFP-654 splicing reporter, GFP fluorescence, 48 h; series mostly up to 38.3 µM
In short: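 HeLa cells stably expressing EGFP interrupted by β-globin IVS2-654 intron, seeded overnight in Opti-MEM/2% FCS, then treated 2 days at 37 °C. Restored splicing read as total peak GFP intensity per well by laser scanning cytometry (488 nm excitation, 500–520 nm emission); 500 nM antisense PNA as control.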

[17] = molecular target: Ubiquitin carboxyl-terminal hydrolase 1 (Homo sapiens) (UniProt O94782); experiment: Inhibitors of USP1/UAF1: Pilot qHTS (AID 504865; active = well fitted curve in the direction sought with a large enough effect; an effect the other way counts as inactive or inconclusive;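 note: rhodamine fluorescence freed from ubiquitin-rhodamine substrate followed over time; top concentration of the series differs between compounds; % is set by controls: 0 for no effect and ±100 for the full control effect; nearly all actives have a fitted effect of over 35% in size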); settings: purified USP1/UAF1, Ub-rhodamine cleavage fluorescence; series mostly up to 54.9 µM
Ubiquitin carboxyl-terminal hydrolase 1 (Homo sapiens), sequence (O94782 whole entry, looked up): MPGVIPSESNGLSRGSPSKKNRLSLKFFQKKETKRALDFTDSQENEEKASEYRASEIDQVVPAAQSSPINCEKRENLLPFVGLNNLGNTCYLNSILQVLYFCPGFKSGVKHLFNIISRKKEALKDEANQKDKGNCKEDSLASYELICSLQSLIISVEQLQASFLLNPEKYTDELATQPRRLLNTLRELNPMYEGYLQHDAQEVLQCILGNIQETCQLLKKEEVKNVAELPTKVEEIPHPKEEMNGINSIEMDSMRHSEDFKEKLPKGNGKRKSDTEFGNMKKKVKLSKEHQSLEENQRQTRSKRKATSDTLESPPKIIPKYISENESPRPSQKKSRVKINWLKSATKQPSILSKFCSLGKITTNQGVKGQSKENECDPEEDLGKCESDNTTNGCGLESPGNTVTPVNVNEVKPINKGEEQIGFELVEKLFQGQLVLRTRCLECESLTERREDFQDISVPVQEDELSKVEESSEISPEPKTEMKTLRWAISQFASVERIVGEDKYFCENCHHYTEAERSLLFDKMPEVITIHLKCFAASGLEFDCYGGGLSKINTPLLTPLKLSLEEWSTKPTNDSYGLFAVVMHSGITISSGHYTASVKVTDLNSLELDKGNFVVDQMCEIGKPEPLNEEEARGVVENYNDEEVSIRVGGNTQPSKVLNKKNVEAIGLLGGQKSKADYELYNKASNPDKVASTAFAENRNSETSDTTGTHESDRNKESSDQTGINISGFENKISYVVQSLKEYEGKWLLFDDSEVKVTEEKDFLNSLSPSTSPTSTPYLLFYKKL
In short: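 1nM USP1/UAF1 + cpd, 15 min RT; start w/ Ub-Rho 150nM final; kinetic FL 480/540 nm, 6 reads q60 s. Buffer 50mM HEPES pH 7.8, 0.5mM EDTA, 1mM TCEP, 0.01% Tween-20, 0.1 mg/ml BSA.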

[18] = measured here: cell count channel max response
[19] = measured here: lipid channel max response

Lysosomal acid glucosylceramidase (Homo sapiens), sequence (P04062 whole entry, looked up): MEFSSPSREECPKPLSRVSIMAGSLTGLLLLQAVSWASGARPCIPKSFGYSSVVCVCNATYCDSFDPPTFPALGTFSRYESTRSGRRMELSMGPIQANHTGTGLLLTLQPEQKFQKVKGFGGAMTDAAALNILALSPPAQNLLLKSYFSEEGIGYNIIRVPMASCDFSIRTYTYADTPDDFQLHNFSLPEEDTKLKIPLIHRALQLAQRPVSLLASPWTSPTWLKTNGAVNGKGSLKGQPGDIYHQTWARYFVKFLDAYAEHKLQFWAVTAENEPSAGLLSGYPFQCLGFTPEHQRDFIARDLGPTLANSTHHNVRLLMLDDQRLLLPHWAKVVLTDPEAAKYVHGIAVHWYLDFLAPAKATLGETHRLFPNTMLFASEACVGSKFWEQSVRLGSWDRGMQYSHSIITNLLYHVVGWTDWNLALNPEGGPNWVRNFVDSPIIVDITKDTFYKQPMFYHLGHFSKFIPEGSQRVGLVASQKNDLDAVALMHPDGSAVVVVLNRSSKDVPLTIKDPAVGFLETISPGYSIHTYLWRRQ

Row | Structure (SMILES) | Potency [1] | activity change, negative = inhibition [2] | Potency [3] | activity, negative = inhibition [4] | Potency [5] | Potency [6] | Potency [7] | Potency [8] | activity change, negative = inhibition [9] | max response [9, 18] | max response [9, 19] | outcome [10] | Potency [11] | Potency [12] | Potency [13] | Potency [14] | Potency [15] | activation [15] | Potency [16] | Potency [17]
1 | COc1ccccc1CN1CCC2(CC1)CCN(C(=O)c1cccn1C)CC2 | > 11.4 µM (inactive) | 6.08% (inactive) | inactive | -5.76% (inactive) | > 46 µM (inactive) | inactive | inactive | 3.98 µM (active) | -1.94% (inactive) | 8.14% | 8.04% | inactive | – | – | – | – | – | – | – | –
2 | O=C(c1csnn1)N1CCC2(CCCN(Cc3ccccc3)C2)CC1 | > 11.4 µM (inactive) | 9.34% (inactive) | inactive | -5.61% (inactive) | > 46 µM (inactive) | inactive | inactive | 1.26 µM (active) | 3.37% (inactive) | 10.8% | 18% | inactive | – | – | – | – | – | – | – | –
3 | O=C(Nc1ccccc1)N1CC[C@@]2(CCCN(C(=O)c3cc(C(F)(F)F)cc(C(F)(F)F)c3)C2)C1 | > 11.4 µM (inactive) | -5.62% (inactive) | 25.1 µM (active) | -6.2% (inactive) | > 46 µM (inactive) | inactive | inactive | – | 4.15% (inactive) | -0.407% | 6.94% | inactive | inactive | inactive | – | – | – | – | – | –
4 | COC(=O)N1CCC2(CCCN(Cc3ccc(C#N)cc3)C2)CC1 | > 11.4 µM (inactive) | -3.68% (inactive) | inactive | -2.36% (inactive) | > 46 µM (inactive) | inactive | inactive | 0.316 µM (active) | -1.17% (inactive) | 13.4% | 12.9% | inactive | inactive | – | – | – | – | – | – | –
5 | COCCn1c(=O)c(-c2cn(C)c3ccccc23)nc2cnc(Oc3ccc(OC)cc3)nc21 | > 11.4 µM (inactive) | 14.1% (inactive) | 2.51 µM (active) | – | > 46 µM (inactive) | – | inactive | – | -11.5% (inactive) | 2.76% | -6.23% | inactive | inactive | – | > 46 µM (inactive) | 3.98 µM (active) | 3.16 µM (active) | – | – | –
6 | COc1ccccc1CN1CCCC2(CCN(C(=O)c3csnn3)CC2)C1 | > 11.4 µM (inactive) | 3.73% (inactive) | inactive | 0.773% (inactive) | > 46 µM (inactive) | inactive | inactive | – | 6.98% (inactive) | 9.62% | 21.2% | inactive | inactive | – | – | – | – | 12.1% (inactive) | – | –
7 | CS(=O)(=O)Nc1cccc(-c2nc(NCc3cccs3)c3ccccc3n2)c1 | > 2.29 µM (inactive) | -19.7% (inactive) | 1 µM (active) | – | > 46 µM (inactive) | inactive | – | – | 6.98% (inactive) | -9.8% | -2.81% | inactive | inactive | – | > 46 µM (inactive) | 3.16 µM (active) | – | – | inactive | inactive
8 | CC(C)CN1CCCC2(CCN(C(=O)c3csnn3)CC2)C1 | > 11.4 µM (inactive) | 1.87% (inactive) | inactive | -5.65% (inactive) | > 46 µM (inactive) | inactive | inactive | 5.01 µM (active) | 2.3% (inactive) | 15.1% | 21% | inactive | inactive | – | – | – | – | – | – | –
9 | O=C(c1cccc(F)c1)N1CCC[C@@]2(CCN(c3ccccc3)C2)C1 | > 11.4 µM (inactive) | -6.87% (inactive) | inactive | -5.23% (inactive) | – | inactive | inactive | – | 4.17% (inactive) | 8.88% | 15.7% | inactive | inactive | – | – | 6.31 µM (active) | – | – | – | –
